# From publication PMC5540273 (PLoS ONE, 2017)
# Key:
# Conditions in all cases: concentration: 1 μM, replicates: in singlicate; n = 1
# [1] = test system: T1, LOK
# T1 construct: gene STK10
# [2] = test system: LRRK2
# [3] = test system: LTK
# [4] = test system: LYN
# [5] = test system: T2, LZK
# T2 construct: gene MAP3K13
# [6] = test system: MAK
# [7] = test system: MAP3K15
# [8] = test system: MAP3K1
# [9] = test system: MAP3K2
# [10] = test system: MAP3K3
# 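Also: KINOMEscan kinase panel screen.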
SMILES,%Inh [1],%Inh [2],%Inh [3],%Inh [4],%Inh [5],%Inh [6],%Inh [7],%Inh [8],%Inh [9],%Inh [10]
CCc1ccc(-c2ccc3c(c2)-c2nn(C)cc2S(=O)(=O)N3C)cc1,2%,0%,0%,0%,0%,0%,0%,0%,0%,0%
CCC(=O)c1c(-c2ccccc2)c2cc(Cl)ccc2c(=O)n1Cc1ccc(C(=O)O)cc1,0%,0%,0%,0%,0%,4%,0%,0%,0%,0%
O=c1cc(N2CCOCC2)nc2n(Cc3ccc(F)c(Cl)c3)ccn12 [GSK2297099],0%,0%,0%,2%,0%,28%,0%,4%,10%,0%
O=C(Nc1n[nH]c2cc(-c3ccccc3F)ccc12)C1CC1 [SB-733371],1%,0%,0%,0%,0%,0%,32%,0%,0%,22%
COc1cc2ncn(-c3cc(OCc4ccc(S(C)(=O)=O)cc4)c(C(N)=O)s3)c2cc1OC [GW869979],20%,29%,0%,26%,3%,0%,0%,8%,9%,0%
Cn1c(=O)c(F)c(Nc2ccc(I)cc2F)c2c(=O)n(OC[C@H](O)CO)cnc21,2%,0%,20%,14%,0%,0%,0%,0%,0%,4%
Nc1ncnc2c1ncn2-c1ccc(Cl)cc1 [AH2635],0%,0%,14%,0%,27%,8%,0%,0%,0%,0%
O=C(Nc1n[nH]c2nc(-c3ccccc3)c(Br)cc12)C1CC1 [SB-708998],0%,29%,4%,3%,0%,12%,3%,0%,7%,4%
COc1ccc(-c2cc3c(C)nc(N)nc3n([C@H]3CC[C@H](OCCO)CC3)c2=O)cn1,9%,0%,9%,0%,0%,0%,0%,0%,0%,0%
CN1C(=O)C(Nc2cc(Cl)c(O)c(Cl)c2)=C(c2ccc(Cl)cc2)C1=O [SB-404321],0%,0%,0%,24%,6%,0%,0%,0%,0%,0%
Nc1ncnc2c1ncn2-c1cccc2ccccc12 [SKF-97184],3%,4%,0%,15%,34%,30%,9%,5%,18%,0%
Cl.NS(=O)(=O)c1cccc(Nc2cc(-c3ccc(F)cc3)n[nH]2)c1 [GW824645],0%,0%,0%,0%,0%,0%,1%,0%,22%,0%
CCS(=O)c1ccc(-c2coc3ccc(-c4nnc(C)o4)cc23)cc1 (stereo not shown),17%,5%,0%,0%,34%,15%,0%,3%,8%,20%
Cc1cccc(-c2cc(-c3c[nH]nc3-c3ccccn3)ccn2)c1 [GW679395],0%,10%,4%,0%,12%,33%,0%,5%,6%,0%
COc1ccc(Nc2nccc(N3CCC(NS(=O)(=O)c4ccc(NC(C)=O)cc4)C3)n2)cc1 (stereo not shown) [GSK1379729],14%,28%,8%,3%,0%,30%,11%,15%,0%,0%
CCn1c(-c2ccoc2)nc2cnccc21 [SB-733887],0%,0%,1%,4%,0%,18%,0%,14%,3%,0%
Fc1cccc(CSc2nnc(-c3ccc4c(c3)CCO4)o2)c1,9%,10%,16%,19%,0%,5%,15%,26%,2%,2%
FC(F)(F)c1ccc(-c2ncn(CCCN3CCOCC3)c2-c2ccncc2)cc1 [SB-217780],10%,0%,23%,3%,0%,29%,7%,12%,8%,0%
Cc1nn2c(=O)cc(N3CCOCC3)nc2n1Cc1cccc(Cl)c1Cl [GSK2342769],0%,22%,0%,0%,0%,20%,9%,17%,16%,0%
